Among the data in ChEMBL document CHEMBL3988442, “University of Dundee, Small-Polar-MMV Screening Library” (2021) are Percent Effect values, retold here.

Design in all cases: scale not given: direction of the effect not stated beside the values
Experiment [1] concerns the target Protein translocase subunit SecA (Escherichia coli (strain K12)) (UniProt P10408). Put plainly: Assay to Identify E. coli SecA ATPase Inhibitors. It counts as functional. Particulars: 30 µM.
Experiment [2] has as its target T1, Ubiquitin-activating enzyme e1, putative (Leishmania donovani (strain BPK282A1)) (UniProt E9BSI1).
T1 sequence (whole entry): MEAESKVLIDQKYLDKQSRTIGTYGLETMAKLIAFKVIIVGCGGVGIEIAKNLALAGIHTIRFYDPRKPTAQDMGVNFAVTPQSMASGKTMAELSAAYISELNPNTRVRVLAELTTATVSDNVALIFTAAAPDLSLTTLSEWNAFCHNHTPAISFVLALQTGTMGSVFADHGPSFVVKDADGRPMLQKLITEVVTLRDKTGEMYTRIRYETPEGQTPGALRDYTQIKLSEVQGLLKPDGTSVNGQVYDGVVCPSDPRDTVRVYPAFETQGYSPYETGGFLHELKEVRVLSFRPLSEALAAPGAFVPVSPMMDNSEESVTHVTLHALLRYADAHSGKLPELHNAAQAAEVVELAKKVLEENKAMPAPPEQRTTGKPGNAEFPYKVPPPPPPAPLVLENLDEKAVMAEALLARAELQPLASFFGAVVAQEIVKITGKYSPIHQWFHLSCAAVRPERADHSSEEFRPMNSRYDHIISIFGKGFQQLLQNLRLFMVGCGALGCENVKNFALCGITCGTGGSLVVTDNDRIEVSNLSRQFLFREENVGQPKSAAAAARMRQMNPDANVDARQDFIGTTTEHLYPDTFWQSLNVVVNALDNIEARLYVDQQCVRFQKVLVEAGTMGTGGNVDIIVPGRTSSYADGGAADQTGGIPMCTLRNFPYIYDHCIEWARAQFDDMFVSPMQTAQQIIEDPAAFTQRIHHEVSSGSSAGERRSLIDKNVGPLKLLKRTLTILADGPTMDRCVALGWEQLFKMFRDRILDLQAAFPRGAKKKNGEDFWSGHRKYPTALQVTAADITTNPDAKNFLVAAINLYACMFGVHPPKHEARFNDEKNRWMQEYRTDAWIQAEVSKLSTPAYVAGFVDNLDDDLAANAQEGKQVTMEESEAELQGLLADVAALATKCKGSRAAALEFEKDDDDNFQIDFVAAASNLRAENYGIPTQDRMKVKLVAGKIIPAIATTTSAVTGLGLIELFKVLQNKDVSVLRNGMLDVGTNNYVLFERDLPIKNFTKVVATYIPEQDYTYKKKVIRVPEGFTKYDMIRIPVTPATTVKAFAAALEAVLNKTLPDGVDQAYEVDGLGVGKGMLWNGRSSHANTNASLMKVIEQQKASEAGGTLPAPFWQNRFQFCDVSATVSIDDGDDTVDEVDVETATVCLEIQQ
Kind of experiment: Leishmania donovani Ubiquitin Activating Enzyme (LdE1). The experiment is classed as functional. Particulars: 30 µM.

Experiment [3] addresses AMP-activated protein kinase, AMPK (Homo sapiens) (UniProt P54646+O43741+P54619+Q9UGJ0+Q9Y478+Q13131+Q9UGI9). Put plainly: AMP-dependent Kinase enzyme assay. An in vitro enzyme assay that detects ADP turnover that is directly proportional to AMPK activity. This uses naive AMPK that is activated during the assay with MK-8722. The experiment is classed as functional. Particulars: 30 µM.

The target in experiment [4] is Sialic acid-binding Ig-like lectin 9 (Homo sapiens) (UniProt Q9Y336). Put plainly: Hs-Siglec9 ALPHAscreen SOP 20170721. To be noted: 10 µM. A general note: Alpha assays give light when donor and acceptor beads are brought close together.
The next experiment relates to Trypanosoma cruzi. Put plainly: Trypanosoma cruzi phosphomannomutase and mannose-1-phosphate guanylyltransferase assay. It counts as functional. Particulars: 10 µM.
Experiment [5] has as its target T2, Arginase-2, mitochondrial (Homo sapiens) (UniProt P78540).
T2 sequence (whole entry): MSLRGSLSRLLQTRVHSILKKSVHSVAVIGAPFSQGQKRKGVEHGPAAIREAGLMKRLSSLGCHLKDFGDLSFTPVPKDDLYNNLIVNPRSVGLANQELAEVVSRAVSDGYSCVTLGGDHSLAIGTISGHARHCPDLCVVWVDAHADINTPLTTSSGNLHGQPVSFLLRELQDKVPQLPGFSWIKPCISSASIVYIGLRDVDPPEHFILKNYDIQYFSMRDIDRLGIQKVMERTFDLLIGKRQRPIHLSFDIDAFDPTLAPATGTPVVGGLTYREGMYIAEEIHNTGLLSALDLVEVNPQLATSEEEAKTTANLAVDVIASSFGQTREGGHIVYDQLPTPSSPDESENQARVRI
Put plainly: in vitro enzyme assay to detect the production of urea directly proportional to the activity of Arginase II. Note: in the data most compounds retested in dose-response had high values. The experiment is classed as functional. Particulars: 33.3 µM.

For experiment [6], the target named is T3, Proteasome subunit beta (Trypanosoma cruzi) (UniProt O96673).
T3 sequence (whole entry): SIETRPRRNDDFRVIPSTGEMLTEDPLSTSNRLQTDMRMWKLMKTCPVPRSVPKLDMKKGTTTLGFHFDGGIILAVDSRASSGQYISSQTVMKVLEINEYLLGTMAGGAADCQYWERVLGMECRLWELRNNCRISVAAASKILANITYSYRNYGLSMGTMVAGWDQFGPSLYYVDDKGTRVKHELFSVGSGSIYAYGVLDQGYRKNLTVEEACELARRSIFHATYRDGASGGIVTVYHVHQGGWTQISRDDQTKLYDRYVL
Put plainly: Trypanosoma cruzi proteasome chymotrypsin-like activity (TcProtChymo) assay. Note: in the data most compounds retested in dose-response had high values. It counts as functional. To be noted: 9.37 µM.

The species named for a further experiment is Homo sapiens. Kind of experiment: To identify inhibition of the IFN signalling (Jak-Stat) pathway via expression of an eGFP reporter gene under the control of an IFN-stimulated response element (ISRE) containing MxA promoter. It counts as functional. To be noted: 30 µM.
Experiment [7] concerns the target T4, Tyrosyl-tRNA synthetase, putative (Trypanosoma cruzi (strain CL Brener)) (UniProt Q4DSP6).
T4 sequence (whole entry): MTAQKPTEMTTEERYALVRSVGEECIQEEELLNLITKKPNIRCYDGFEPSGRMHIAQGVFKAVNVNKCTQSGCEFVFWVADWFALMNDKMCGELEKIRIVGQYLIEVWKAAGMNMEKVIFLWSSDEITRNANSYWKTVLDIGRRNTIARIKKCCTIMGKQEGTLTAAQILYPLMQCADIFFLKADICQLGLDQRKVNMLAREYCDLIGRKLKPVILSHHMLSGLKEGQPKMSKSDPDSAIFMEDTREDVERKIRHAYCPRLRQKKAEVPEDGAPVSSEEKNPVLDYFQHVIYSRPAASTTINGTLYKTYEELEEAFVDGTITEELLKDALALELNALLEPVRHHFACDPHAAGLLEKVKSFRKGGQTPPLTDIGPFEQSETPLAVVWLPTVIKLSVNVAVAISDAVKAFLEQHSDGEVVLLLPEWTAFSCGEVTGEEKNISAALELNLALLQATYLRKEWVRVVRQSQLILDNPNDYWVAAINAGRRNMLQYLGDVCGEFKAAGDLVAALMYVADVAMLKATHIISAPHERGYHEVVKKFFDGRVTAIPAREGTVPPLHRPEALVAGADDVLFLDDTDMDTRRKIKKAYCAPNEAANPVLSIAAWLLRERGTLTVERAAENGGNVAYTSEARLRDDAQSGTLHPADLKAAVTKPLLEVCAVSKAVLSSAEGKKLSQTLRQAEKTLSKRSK
Put plainly: Trypanosoma cruzi tyrosyl tRNA synthetase (TcYRS) _High Tyrosine SOP. Note: in the data most compounds retested in dose-response had high values. It counts as functional. Particulars: 30 µM.

The target in experiment [8] is T4, Tyrosyl-tRNA synthetase, putative (Trypanosoma cruzi (strain CL Brener)). Put plainly: Trypanosoma cruzi tyrosyl tRNA synthetase (TcYRS) SOP. It counts as functional. Particulars: 30 µM.
For experiment [9], the target named is Chromo domain-containing protein 1 (Saccharomyces cerevisiae (strain ATCC 204508 / S288c) (Baker's yeast)) (UniProt P32657). Kind of experiment: ScCHD-1 Enzyme Inhibition Assay. Note: in the data most compounds retested in dose-response had high values. To be noted: 30 µM. It counts as functional.

The structures appear in SMILES notation. For some assays here: Potency and affinity values are given separately.

Sequence of Chromo domain-containing protein 1 (Saccharomyces cerevisiae (strain ATCC 204508 / S288c) (Baker's yeast)) (P32657 whole entry, the tested form may be a part): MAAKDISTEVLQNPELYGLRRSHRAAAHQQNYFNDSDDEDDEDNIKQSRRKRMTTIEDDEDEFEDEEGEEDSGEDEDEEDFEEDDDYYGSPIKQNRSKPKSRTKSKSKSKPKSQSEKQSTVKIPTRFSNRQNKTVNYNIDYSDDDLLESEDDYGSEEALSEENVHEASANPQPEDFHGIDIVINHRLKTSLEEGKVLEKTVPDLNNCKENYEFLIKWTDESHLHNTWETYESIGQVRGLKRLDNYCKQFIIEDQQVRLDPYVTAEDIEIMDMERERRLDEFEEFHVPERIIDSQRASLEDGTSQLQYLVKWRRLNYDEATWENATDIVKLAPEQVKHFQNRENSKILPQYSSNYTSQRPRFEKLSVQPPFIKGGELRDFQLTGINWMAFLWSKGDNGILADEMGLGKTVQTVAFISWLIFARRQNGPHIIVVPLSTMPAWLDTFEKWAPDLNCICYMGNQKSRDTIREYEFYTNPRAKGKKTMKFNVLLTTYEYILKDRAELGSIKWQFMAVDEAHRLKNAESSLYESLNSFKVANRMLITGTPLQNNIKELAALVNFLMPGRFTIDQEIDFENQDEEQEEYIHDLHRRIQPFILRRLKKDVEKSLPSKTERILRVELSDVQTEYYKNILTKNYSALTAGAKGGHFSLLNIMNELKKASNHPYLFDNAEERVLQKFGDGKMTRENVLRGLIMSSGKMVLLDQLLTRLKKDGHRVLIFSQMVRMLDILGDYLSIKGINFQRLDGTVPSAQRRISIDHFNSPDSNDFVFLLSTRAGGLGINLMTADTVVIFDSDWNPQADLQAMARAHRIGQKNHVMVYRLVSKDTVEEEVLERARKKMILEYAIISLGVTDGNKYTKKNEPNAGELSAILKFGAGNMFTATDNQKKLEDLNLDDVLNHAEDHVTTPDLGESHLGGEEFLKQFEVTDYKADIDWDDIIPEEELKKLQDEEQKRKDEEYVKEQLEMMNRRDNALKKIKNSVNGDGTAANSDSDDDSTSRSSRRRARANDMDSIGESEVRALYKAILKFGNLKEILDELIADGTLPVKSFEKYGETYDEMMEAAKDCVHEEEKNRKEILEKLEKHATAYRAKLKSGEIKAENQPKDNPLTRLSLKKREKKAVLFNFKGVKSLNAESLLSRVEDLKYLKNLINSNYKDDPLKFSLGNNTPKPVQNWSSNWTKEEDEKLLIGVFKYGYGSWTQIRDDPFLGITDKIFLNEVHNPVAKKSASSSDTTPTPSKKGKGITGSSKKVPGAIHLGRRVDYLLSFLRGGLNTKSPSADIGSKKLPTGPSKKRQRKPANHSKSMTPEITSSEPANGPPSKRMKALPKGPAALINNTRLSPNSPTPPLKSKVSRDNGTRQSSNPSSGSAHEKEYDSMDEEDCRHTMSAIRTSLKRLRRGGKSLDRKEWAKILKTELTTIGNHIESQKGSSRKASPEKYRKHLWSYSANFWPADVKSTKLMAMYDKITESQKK
Sequence of Protein translocase subunit SecA (Escherichia coli (strain K12)) (P10408 whole entry): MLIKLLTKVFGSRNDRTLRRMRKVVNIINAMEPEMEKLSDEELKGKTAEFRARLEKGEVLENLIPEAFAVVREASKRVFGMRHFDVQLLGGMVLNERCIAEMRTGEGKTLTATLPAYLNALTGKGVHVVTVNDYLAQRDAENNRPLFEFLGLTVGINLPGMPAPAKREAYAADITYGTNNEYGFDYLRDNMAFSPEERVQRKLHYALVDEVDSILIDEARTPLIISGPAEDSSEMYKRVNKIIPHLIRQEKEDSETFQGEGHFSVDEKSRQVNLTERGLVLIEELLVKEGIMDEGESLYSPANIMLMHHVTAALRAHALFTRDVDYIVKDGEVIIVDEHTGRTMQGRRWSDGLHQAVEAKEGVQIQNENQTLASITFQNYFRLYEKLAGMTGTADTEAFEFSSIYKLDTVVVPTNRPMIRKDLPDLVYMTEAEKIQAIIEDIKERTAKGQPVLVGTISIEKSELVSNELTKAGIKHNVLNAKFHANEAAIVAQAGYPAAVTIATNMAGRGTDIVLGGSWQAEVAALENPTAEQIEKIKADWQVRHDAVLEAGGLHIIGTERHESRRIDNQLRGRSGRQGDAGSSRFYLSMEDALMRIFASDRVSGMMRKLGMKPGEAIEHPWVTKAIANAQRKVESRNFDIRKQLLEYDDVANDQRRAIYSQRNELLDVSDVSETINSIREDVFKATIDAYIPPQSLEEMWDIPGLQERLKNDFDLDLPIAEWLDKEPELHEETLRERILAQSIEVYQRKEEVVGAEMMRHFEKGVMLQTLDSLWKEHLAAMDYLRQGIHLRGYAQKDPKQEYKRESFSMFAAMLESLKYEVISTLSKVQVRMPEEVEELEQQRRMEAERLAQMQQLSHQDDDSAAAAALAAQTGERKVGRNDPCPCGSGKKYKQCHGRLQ
Sequence of Sialic acid-binding Ig-like lectin 9 (Homo sapiens) (Q9Y336 whole entry): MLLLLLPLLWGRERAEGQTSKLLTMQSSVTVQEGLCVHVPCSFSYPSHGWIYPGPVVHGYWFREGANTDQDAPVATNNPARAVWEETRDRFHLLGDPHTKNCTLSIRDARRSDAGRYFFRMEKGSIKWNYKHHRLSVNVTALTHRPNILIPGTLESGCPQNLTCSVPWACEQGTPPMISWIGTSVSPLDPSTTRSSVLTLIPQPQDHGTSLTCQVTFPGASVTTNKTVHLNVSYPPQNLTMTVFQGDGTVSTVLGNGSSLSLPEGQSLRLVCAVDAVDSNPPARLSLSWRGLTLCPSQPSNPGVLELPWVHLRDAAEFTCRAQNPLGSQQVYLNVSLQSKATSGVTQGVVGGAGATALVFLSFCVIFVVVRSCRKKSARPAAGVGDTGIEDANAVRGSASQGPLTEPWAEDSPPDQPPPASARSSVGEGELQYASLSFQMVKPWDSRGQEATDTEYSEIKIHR

Turning to `COCCc1noc(CN(C)C2CCCN(c3ccc(C)nn3)C2)n1` (stereo not given), the Percent Effect in experiment [1] was -2.39%; in experiment [2], 2.67%; in experiment [3] it was -6.26%; in experiment [4] it was 0.801%; with Trypanosoma cruzi it was 3.41%; in experiment [5] it was 1.56%. Further, the Percent Effect in experiment [6] is 11.9%; in the experiment listed under Homo sapiens it was -8.02%; in experiment [7], 4.92%; in [8], 6.17%; in experiment [9], -2.05%.

As for `Cc1cccc(C2(CNC(=O)CCNS(C)(=O)=O)CCCC2)c1`, the Percent Effect is -6.74% in experiment [1]; 15.2% in [2]; -3.25% in [3]; 11.3% in experiment [4]; 4.44% with Trypanosoma cruzi; -11% in [5]. Further, the Percent Effect in experiment [6] was 6.31%; in the experiment filed under Homo sapiens, -4.41%; in experiment [7], 5.42%; in [8], 8.86%; in experiment [9] it was -5.61%.

Turning to `O=C(CN1CCCCC1Cn1cncn1)NCCc1ccc(F)cc1` (stereo not given), the Percent Effect in experiment [1] was -0.868%; in experiment [2], 15.2%; in [3] it was -4.02%; in experiment [4] it was -10.5%; in the experiment on Trypanosoma cruzi it was -6.89%; in experiment [5] it was -2.28%. The Percent Effect is 8.27% in experiment [6]; 37.4% in the experiment listed under Homo sapiens; 8.37% in experiment [7]; 11.4% in [8]; -9.46% in experiment [9].

For the compound `COCCC(=O)N1CCC2(COCc3cnc(-c4ccccc4)nc32)C1` (stereo not given), the Percent Effect in [1] is -1.59%; in experiment [2] it was 2.67%; in [3], 15.5%; in experiment [4], -0.802%; with Trypanosoma cruzi it was -7.48%; in [5] it was 2.56%. The Percent Effect is 1.15% in [6]; 6.76% in the experiment filed under Homo sapiens; -1.06% in [7]; 3.85% in experiment [8]; -0.943% in [9].

In the case of `O=C(NCCc1cccs1)[C@H]1CO[C@H]2CCNC[C@H]2C1`, the Percent Effect was 0.545% in experiment [1]; 13.5% in experiment [2]; 0.0792% in [3]; -4.42% in experiment [4]; -4.99% in the experiment on Trypanosoma cruzi; 6.05% in experiment [5]. Moreover, the Percent Effect in experiment [6] was 19.4%; in the experiment listed under Homo sapiens, 12.4%; in experiment [7] it was 1.08%; in experiment [8], 10.3%; in [9], -2.47%.

Take `CN(CCc1cccs1)C1CCCN(Cc2noc(C3CC3)n2)C1` (stereo not given): the Percent Effect was -1.04% in experiment [1]; 4.17% in [2]; -15.1% in experiment [3]; -5.62% in experiment [4]; 2.82% with Trypanosoma cruzi; 10.2% in [5]. Further, the Percent Effect in experiment [6] was 15.6%; in the experiment filed under Homo sapiens, -4.89%; in [7] it was 3.16%; in experiment [8], 7.69%; in experiment [9] it was -3.54%.

With `CCN(Cc1ccc2c(c1)OCCO2)C(=O)NCc1cc[nH]n1`, the Percent Effect in experiment [1] was -2.19%; in [2] it was 15.6%; in experiment [3], 1.3%; in [4], 2.08%; in the experiment with Trypanosoma cruzi, -2.06%; in experiment [5], 1.47%. Further, the Percent Effect is 7.03% in [6]; -7.15% in the experiment filed under Homo sapiens; 5.71% in experiment [7]; 11.8% in [8]; -19.3% in experiment [9].

In the case of `CS(=O)(=O)N[C@@H]1CCO[C@]2(CCN(C(=O)C3=CCCC3)C2)C1`, the Percent Effect was -2.88% in [1]; 13.5% in experiment [2]; 3.79% in experiment [3]; -4.46% in experiment [4]; -2.25% with Trypanosoma cruzi; 14.3% in experiment [5]. Moreover, the Percent Effect in experiment [6] is 23.2%; in the experiment listed under Homo sapiens it was -15.3%; in experiment [7], 5.41%; in experiment [8] it was 12.8%; in experiment [9] it was -3.57%.

On to `CN(CC1CCCCO1)C(=O)c1ccnc(OC2CCC2)c1` (stereo not given), for which the Percent Effect was 3.17% in experiment [1]; 0% in [2]; -6.16% in experiment [3]; 1.71% in experiment [4]; 6.18% in the experiment on Trypanosoma cruzi; 10.9% in experiment [5]. The Percent Effect in [6] was 8.62%; in the experiment filed under Homo sapiens, 29.6%; in [7], -1.59%; in experiment [8] it was 0%; in experiment [9], -2.67%.

Take `Cc1ncsc1CN1C[C@@H]2COC[C@]2(COc2ccc(C#N)cn2)C1`: the Percent Effect in experiment [1] was -3.44%; in experiment [2], -5.48%; in experiment [3], -1.94%; in experiment [4], 1.31%; in the experiment on Trypanosoma cruzi it was 7.74%; in experiment [5] it was -3.59%. The Percent Effect in experiment [6] was 2.31%; in the experiment listed under Homo sapiens, -1.06%; in experiment [7], 1.04%; in [8], 3.7%; in [9], 2.89%.
